Source: PubChem (several laboratories)
LEDGF integ inh: blocks HIV-1 LEDGF/p75-dependent DNA integration; TR-FRET IN-LEDGF/p75 DNA integration, Eu/Cy5; inhibition, % at 3.7 µM; actives 0.64% (n = 370,000); AID 743269;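 active = inhibition above the screen-wide mean plus 3 SD, cut at about 13% in these data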;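 note: signal is the Cy5 over europium emission ratio at 671 and 618 nm; 0% = plate median of compound wells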
DNMT1 block: inhibitors of human DNMT1; P26358; DNMT1 molecular beacon, Hinp1I cleavage, fluorescence; inhibition (reported as % activation of signal), % at 10 µM; actives 0.83% (n = 360,000); AID 588458; in the data active = inhibition above about 50%
MBD2 DNA inh: blocks human MBD2 binding to methylated DNA | TR-FRET, MBD2 binding to methylated oligonucleotide | inhibition, % at 4.4 µM | actives 0.31% (n = 370,000) | AID 686964; in the data active = inhibition above about 13%
Target sequence (Q9UBB5 whole entry, looked up): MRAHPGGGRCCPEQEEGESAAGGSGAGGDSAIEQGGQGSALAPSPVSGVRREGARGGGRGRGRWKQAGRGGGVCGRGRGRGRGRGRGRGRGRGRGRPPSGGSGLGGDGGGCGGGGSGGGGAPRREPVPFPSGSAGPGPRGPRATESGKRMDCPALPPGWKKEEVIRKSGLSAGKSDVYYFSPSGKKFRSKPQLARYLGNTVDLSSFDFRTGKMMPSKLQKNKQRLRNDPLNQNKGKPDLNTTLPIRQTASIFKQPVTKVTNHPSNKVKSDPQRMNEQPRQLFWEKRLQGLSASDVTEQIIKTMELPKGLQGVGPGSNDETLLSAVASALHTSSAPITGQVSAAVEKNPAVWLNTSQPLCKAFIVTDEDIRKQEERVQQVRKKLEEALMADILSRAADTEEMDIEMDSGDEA
UHRF1 binding: blocks human UHRF1 binding to methylated DNA. inhibition, % at 4.4 µM. AID 687016. Q96T88. UHRF1 binding to methylated oligo, TR-FRET. actives 0.75% (n = 370,000); in the data active = inhibition above about 21%;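 note: UHRF1 SRA domain binding a hemimethylated CpG hairpin DNA probe; 0% = median of test compound wells and 100% = reference inhibitor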
PG9 Ab binder: PG9 antibody binding by small molecule. TR-FRET gp120-PG9 antibody binding. inhibition, % at 6.7 µM. actives 0.43% (n = 360,000). AID 624416; in the data active = inhibition above about 8.5%
rCAG binder: molecules binding r(CAG) RNA repeats; r(CAG) RNA repeat, TO-PRO-1 dye displacement fluorescence; inhibition, % at 3 µM; actives 1.3% (n = 370,000);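 active = inhibition above the plate cutoff, the mean of all test compounds on that plate plus 3 SD, cut at about 35% in these data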;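 note: 0% = DMSO alone and 100% = 100 µM mitoxantrone as full dye displacement; higher means more dye released from RNA so lower well fluorescence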
rCAG binder conf: r(CAG) RNA repeat binding, confirmation. shares compounds with rCAG binder. TO-PRO-1 dye displacement fluorescence. inhibition, % at 3 µM. actives 70% (n = 4,300);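 active = inhibition above a per-plate cutoff, the mean inhibition of sample wells plus 3 SD, cut at about 35% in these data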;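 note: loss of TO-PRO-1 fluorescence as compound displaces dye from 1x1 AA loop RNA; 0% = DMSO only wells and 100% = 100 µM mitoxantrone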
DNA CAG counter: disrupts DNA CAG TO-PRO-1 complex, flagging rCAG hits; actives 94% (n = 4,300); shares compounds with rCAG binder; inhibition, % at 3 µM; d(CAG) DNA oligo TO-PRO-1 dye displacement, fluorescence;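 active = inhibition above its plate's cutoff, the mean test-well inhibition plus 3 SD, cut at about 4.8% in these data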;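 note: 0% = DNA dye mix with DMSO and 100% = 100 µM mitoxantrone; hits displace the dye from DNA and so lower well fluorescence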
UHRF1 ctr MBD2: inhibits human UHRF1 binding to methylated oligonucleotide, MBD2 counter-screen; shares compounds with MBD2 DNA inh; TR-FRET; inhibition, % at 4.4 µM; actives 25% (n = 1,000); AID 720530; in the data active = inhibition above about 21%;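 note: UHRF1 SRA domain binding a labeled hemimethylated CpG hairpin DNA; 0% = vehicle only and 100% = reference inhibitor with vehicle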
MBD2 DBD conf: MBD2-DBD methyl-DNA binding inhibition, TR-FRET confirmation; TR-FRET MBD2-DBD binding to methylated oligonucleotide; inhibition, % at 4.4 µM; shares compounds with MBD2 DNA inh; AID 720531; actives 26% (n = 1,000)
IN multimer act: HIV-1 integrase multimerization activation, counter-screen. actives 17% (n = 2,000). activation, % at 7.7 µM. shares compounds with LEDGF integ inh. AID 1053131. TR-FRET HIV-1 integrase multimerization, biochemical; in the data active = activation above about 8.9%
TR-FRET interf: TR-FRET optical interference, LEDGF/p75 integration counter-screen. shares compounds with LEDGF integ inh. TR-FRET optical interference counterscreen, HIV-1 IN multimerization. inhibition, % at 7.7 µM. 2,000 tested, under 10 active. AID 1053135;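 active = inhibition above the mean over all tested compounds plus 3 SD, which no compound reached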;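 note: 0% = integrase with antibodies and DMSO and 100% = antibodies without integrase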
IN-LEDGF confirm: LEDGF/p75-dependent HIV-1 integration inhibition, confirmation; shares compounds with LEDGF integ inh; TR-FRET LEDGF/p75-dependent HIV-1 integration, biochemical; inhibition, % at 3.7 µM; actives 36% (n = 2,000); AID 1053136
* marks the source's active call; other numbers are inactive results. An excerpt weighted towards active compounds, which were near 3.5% of everything screened. Cut-off read from the data, not from the text of the source, unless noted: active = inhibition above about 14%; inactive = the rest.

What do the screens show for `COC(=O)c1cc2c(c3c4cc(F)ccc4n(S(=O)(=O)c4ccc(C)cc4)c13)C(=O)N(Cc1ccc(N(C)C)cc1)C2`?
LEDGF integ inh: -3; MBD2 DNA inh: -5; UHRF1 binding: -3; PG9 Ab binder: 0; rCAG binder: 13

Results for CNc1ccc(Br)cc(C(=O)/C=C/c2cccc(Cl)c2Cl)c1=O ?
LEDGF integ inh: 15*; DNMT1 block: 46; MBD2 DNA inh: -1; UHRF1 binding: 5; PG9 Ab binder: 1; rCAG binder: 48*; rCAG binder conf: 50*; DNA CAG counter: 23*; IN multimer act: 0; TR-FRET interf: -1; IN-LEDGF confirm: 21*

How did O=C(N/C=C/c1ccco1)OCc1ccccc1 do in these assays?
LEDGF integ inh: 36*; DNMT1 block: -5; MBD2 DNA inh: 15*; UHRF1 binding: 24*; PG9 Ab binder: -2; rCAG binder: 33; UHRF1 ctr MBD2: 26*; MBD2 DBD conf: 27*; IN multimer act: 31*; TR-FRET interf: -156; IN-LEDGF confirm: 36*

How did CNc1ccccc1/C(O)=C(\C#N)C(=O)NCc1cccc2ccccc12 do in these assays?
LEDGF integ inh: 1; MBD2 DNA inh: -2; UHRF1 binding: -1; rCAG binder: 12

How did Cc1c(O)cc2c(c1O)C(=O)CC(c1ccc(O)cc1)O2 (configuration not stated) do in these assays?
LEDGF integ inh: 22*; DNMT1 block: 31; MBD2 DNA inh: 15*; UHRF1 binding: 29*; PG9 Ab binder: -1; rCAG binder: 21; UHRF1 ctr MBD2: 9; MBD2 DBD conf: 3; IN multimer act: 37*; TR-FRET interf: -185; IN-LEDGF confirm: 39*

What do the screens show for `COc1ccc([C@H]2CC(=O)C=C(c3c(OC)cccc3OC)C2)cc1`?
LEDGF integ inh: -2; DNMT1 block: 2; MBD2 DNA inh: -1; UHRF1 binding: 1; PG9 Ab binder: -3; rCAG binder: -5

How did Cc1sc2nc(SCC(=O)c3ccc(O)c(O)c3)n(C)c(=O)c2c1C do in these assays?
LEDGF integ inh: 20*; MBD2 DNA inh: 12; UHRF1 binding: 12; rCAG binder: 49*; rCAG binder conf: 50*; DNA CAG counter: 25*; IN multimer act: 26*; TR-FRET interf: -93; IN-LEDGF confirm: 46*

Results for Cc1n[nH]c(=S)n(NC(=O)/C=C/C(=O)Nn2c(=S)[nH]nc(C)c2=O)c1=O ?
LEDGF integ inh: 14*; DNMT1 block: 34; MBD2 DNA inh: 15*; UHRF1 binding: 41*; PG9 Ab binder: -1; rCAG binder: 17; UHRF1 ctr MBD2: 16; MBD2 DBD conf: 9; IN multimer act: 8; TR-FRET interf: -42; IN-LEDGF confirm: 29*

How did COC(=O)c1cccc(Cn2ccc3ccc(-c4ccc5ccn(C(=O)c6ccccc6OC)c5c4)cc32)c1 do in these assays?
LEDGF integ inh: 5; MBD2 DNA inh: -2; UHRF1 binding: -1; rCAG binder: 13

Results for CCN=c1scc(C)n1/N=C/c1ccc(O)c(O)c1O ?
LEDGF integ inh: 52*; DNMT1 block: -12; MBD2 DNA inh: -4; UHRF1 binding: 3; PG9 Ab binder: -11; rCAG binder: 38*; rCAG binder conf: 49*; DNA CAG counter: 19*; IN multimer act: 20*; TR-FRET interf: -72; IN-LEDGF confirm: 36*

How did CCCCCn1c(C)c2c(OCC)cccc(=O)c2c1C do in these assays?
LEDGF integ inh: 8; DNMT1 block: 8; MBD2 DNA inh: 5; UHRF1 binding: 20; PG9 Ab binder: 0; rCAG binder: 10

How did N#C/C(=C\c1ccc([N+](=O)[O-])o1)C(=O)Nc1ccc(F)cc1 do in these assays?
LEDGF integ inh: 21*; DNMT1 block: 32; MBD2 DNA inh: -1; UHRF1 binding: 1; PG9 Ab binder: -4; rCAG binder: 52*; rCAG binder conf: 30; DNA CAG counter: 14*; IN multimer act: 1; TR-FRET interf: -3; IN-LEDGF confirm: 12

What do the screens show for `CCCCN(C)c1c2c(nc3ncnn13)CCCC2`?
LEDGF integ inh: 2; MBD2 DNA inh: -3; UHRF1 binding: 2; rCAG binder: 1

How did O=C(O)C(Cc1ccccc1)N1C(=O)/C(=C/C=C/c2ccco2)SC1=S (configuration not stated) do in these assays?
LEDGF integ inh: 86*; DNMT1 block: 97*; MBD2 DNA inh: 94*; UHRF1 binding: 98*; PG9 Ab binder: -2; rCAG binder: 90*; rCAG binder conf: 92*; DNA CAG counter: 68*; UHRF1 ctr MBD2: 98*; MBD2 DBD conf: 71*; IN multimer act: 27*; TR-FRET interf: -95; IN-LEDGF confirm: 82*

What do the screens show for `O=C1c2ccc([N+](=O)[O-])cc2C(=O)N1Cc1cccnc1`?
LEDGF integ inh: -4; DNMT1 block: 2; MBD2 DNA inh: 1; UHRF1 binding: 5; PG9 Ab binder: -1; rCAG binder: 0

What do the screens show for `CCSc1nc(-c2ccco2)ccc1C#N`?
LEDGF integ inh: 16*; DNMT1 block: 14; MBD2 DNA inh: -1; UHRF1 binding: 8; PG9 Ab binder: 0; rCAG binder: 56*; rCAG binder conf: 11; DNA CAG counter: 8.6*; IN multimer act: -2; TR-FRET interf: 10; IN-LEDGF confirm: 13
